# A collection of fitness landscapes (doi:10.1126/science.1257360)
# The full ranking holds about 140,000 sequences; the median of “enrichment ratio after two sorts for PhoP signalling” is about 0, and the highest 2% start at about 11. The sample as a whole holds a higher share of the highest values than the screen did.
# B1: PhoQ; a variant is named by its letters at X, in order, P23837 (parent)
# chain: MKKLLRLFFPLSLRVRFLLATAAVVLVLSLAYGMVALIGYSVSFDKTTFRLLRGESNLFYTLAKWENNKLHVELPENIDKQSPTMTLIYDENGQLLWAQRDVPWLMKMIQPDWLKSNGFHEIEADVNDTSLLLSGDHSIQQQLQEVREDDDDAEMTHSVAVNVYPATSRMPKLTIVVVDTIPVELKSSYMVWSWFIYVLSANLLLVIPLLWVAAWWSLRPIEALAKEVRELEEHNRELLNPATTRELTSLVRNLNRLLKSERERYDKYRTTLTDLTHSLKTPLXXLQXXLRSLRSEKMSVSDAEPVMLEQISRISQQIGYYLHRASMRGGTLLSRELHPVAPLLDNLTSALNKVYQRKGVNISLDISPEISFVGEQNDFVEVMGNVLDNACKYCLEFVEISARQTDEHLYIVVEDDGPGIPLSKREVIFDRGQRVDTLRPGQGVGLAVAREITEQYEGKIVAGESMLGGARMEVIFGRQHSAPKDE
# Variants of: B1
# Test: enrichment ratio after two sorts for PhoP signalling (ratio (wild type AVST 3.29)); higher = more functional
# Conditions: with PhoP (E. coli)
row,Variant,enrichment ratio
1,PCQA,≤ 0.25
2,HATN,≤ 0.25
3,NYIP,≤ 0.25
4,KACF,≤ 0.25
5,NACF,≤ 0.25
6,TACI,22.6
7,TACE,≤ 0.25
8,KACL,≤ 0.25
9,TAMD,6.3
10,TACL,11.4
11,TACF,18.8
12,NACL,4.16
13,TAAI,7.96
14,TACA,8.47
15,TACS,14.1
16,WKNR,≤ 0.25
17,VKRR,≤ 0.25
18,DLFL,≤ 0.25
19,DTVY,≤ 0.25
20,GNTN,≤ 0.25
21,FYCC,≤ 0.25
22,AHHD,≤ 0.25
23,RGHL,0.34
24,VRKH,≤ 0.25
25,TACR,14.8
26,NACR,≤ 0.25

row,Variant,enrichment ratio
1,YACQ,≤ 0.25
2,TACC,13.6
3,TAKR,≤ 0.25
4,TAQP,≤ 0.25
5,TACQ,15
6,KACC,≤ 0.25
7,TADH,4.03
8,WVLV,≤ 0.25
9,EKCV,≤ 0.25
10,QQYK,≤ 0.25
11,RYKI,≤ 0.25
12,WKHA,≤ 0.25
13,HFSC,≤ 0.25
14,VSFV,0.649
15,WDSR,≤ 0.25
16,AQCD,42.7
17,ANCD,0.285
18,KKCD,≤ 0.25
19,SLCD,17.9
20,NQCD,≤ 0.25
21,AICD,5.13
22,TQCD,29.3
23,AKCD,0.285
24,PLCD,≤ 0.25
25,TKCD,21.6
26,WLCD,≤ 0.25

row,Variant,enrichment ratio
1,IQCD,≤ 0.25
2,FDEE,≤ 0.25
3,LLLK,≤ 0.25
4,IWDM,≤ 0.25
5,WDSH,≤ 0.25
6,HNFP,≤ 0.25
7,PDHT,≤ 0.25
8,MHPL,≤ 0.25
9,KHNC,≤ 0.25
10,AWVP,≤ 0.25
11,NDNL,≤ 0.25
12,FQCD,≤ 0.25
13,STCD,6.22
14,KCCD,≤ 0.25
15,KYCD,≤ 0.25
16,VCCD,≤ 0.25
17,SQCD,11.4
18,SCCD,16.2
19,SNCD,16.4
20,SPCD,≤ 0.25
21,GQTA,≤ 0.25
22,QQPV,≤ 0.25
23,TPAE,≤ 0.25
24,VMCM,≤ 0.25
25,QQDM,≤ 0.25
26,SEES,6.49

row,Variant,enrichment ratio
1,LFRE,≤ 0.25
2,EYQC,≤ 0.25
3,FVCF,12
4,GNCF,6.9
5,NVCF,≤ 0.25
6,GVCF,25
7,PVCF,≤ 0.25
8,MVCF,5.97
9,KKRY,≤ 0.25
10,LMRK,≤ 0.25
11,KFQK,≤ 0.25
12,KDWW,≤ 0.25
13,TEMR,12.2
14,TEIG,18.6
15,TEGR,≤ 0.25
16,TEMV,20.2
17,TEMS,11.4
18,NEIG,≤ 0.25
19,TEEV,≤ 0.25
20,TEMD,1.58
21,TEMW,≤ 0.25
22,MEIG,8.35
23,HRMR,≤ 0.25
24,TEYV,4.31
25,VAVY,≤ 0.25
26,IKRV,≤ 0.25

row,Variant,enrichment ratio
1,WDMR,≤ 0.25
2,RSTE,≤ 0.25
3,RVPP,≤ 0.25
4,KQPC,≤ 0.25
5,EFMI,≤ 0.25
6,QNHE,≤ 0.25
7,HRLN,≤ 0.25
8,REIC,≤ 0.25
9,VPQL,≤ 0.25
10,TEVG,10.9
11,KSWV,≤ 0.25
12,NRMK,≤ 0.25
13,TEMG,19.1
14,HPWV,≤ 0.25
15,TEGV,12.6
16,KRMK,≤ 0.25
17,TEGG,5.71
18,TEWV,18.4
19,TEHV,10.3
20,TEMK,32.5
21,TGGV,4.98
22,GQIN,≤ 0.25
23,NEIF,≤ 0.25
24,PWWM,≤ 0.25
25,LMKL,≤ 0.25
26,AMSP,≤ 0.25

row,Variant,enrichment ratio
1,TEMI,51.6
2,TRMY,0.856
3,SRMA,≤ 0.25
4,TEMA,38.6
5,TEMY,12.3
6,TEMT,7.24
7,TEMF,5.53
8,TEAG,19.7
9,KRMA,≤ 0.25
10,MEAG,≤ 0.25
11,LRMY,≤ 0.25
12,NEAG,2.93
13,KIPV,≤ 0.25
14,QTVW,≤ 0.25
15,FSFP,≤ 0.25
16,AQGM,13.3
17,AKFM,0.887
18,AQCA,32.5
19,AQGR,≤ 0.25
20,AQFM,12.2
21,AQCQ,31.6
22,EQCQ,≤ 0.25
23,AQGD,≤ 0.25
24,AQCS,11.1
25,AIFM,≤ 0.25
